# Out of some 2,300 compounds screened, about 1,100 (48%) were called active. No rule for the calls is given here. So high a share suggests a set chosen from earlier hits. This is one part of the list. Results with a measured potency or affinity are listed apart.
# Test: S. typhi counter-screen signal inhibition – fluorescence, 4 h, counter-screen for PhoP regulon inhibitor project, dose response (AID 2384)
# Details: S. typhi GFP reporter counter-screen; series mostly up to 150 µM
row,SMILES,inhibition
1,O=S(=O)(Nc1cccc(-c2cn3c(n2)SCC3)c1)c1ccc(F)cc1F,inactive
2,COc1ccc(NC(=O)N(CCc2ccccc2)Cc2cc3c(C)cc(C)cc3[nH]c2=O)cc1,inactive
3,CCC(CC)C(=O)NCCc1cc2ccc(C)cc2[nH]c1=O,inactive
4,COc1ccc(Cl)cc1-c1n[nH]c(=S)o1,inactive
5,CC1CC1C(=O)Nc1nc2ccc(S(C)(=O)=O)cc2s1 (centres undefined),inactive
6,Cc1ccc(N2C(=O)[C@@H]3[C@H](C2=O)[C@H]2C=CC=NN2[C@@H]3C(=O)Nc2ccc(Cl)cc2)cc1,inactive
7,COc1ccccc1CNC(=O)Cn1c(=O)oc2cc(S(=O)(=O)N3CCCC3)ccc21,inactive
8,COc1cccc(NC(=O)COC(=O)Cc2ccccc2[N+](=O)[O-])c1,inactive
9,Cc1ccc(NC(=O)c2sccc2C)cc1[N+](=O)[O-],inactive
10,O=C(Nc1ccc(Cl)cc1)c1cccs1,inactive
11,O=C(N/N=C/c1cccc(OCc2ccccc2)c1)c1cccs1,inactive
12,Cc1ccc(NC2OC(CO)C(O)C(O)C2O)cc1 (centres undefined),inactive
13,O=C1CC(NC(=O)C(F)(F)F)=NN1c1ccccc1,inactive
14,Cc1nc2ccc(NC(=O)C(F)(F)F)cc2o1,inactive
15,NS(=O)(=O)c1cc2c(cc1Cl)NC(Cc1ccccc1)NS2(=O)=O (centres undefined),inactive
16,CCOc1cc(S(=O)(=O)N2CCN(CC)CC2)ccc1Cl,inactive
17,CCOC(=O)C1CCN(C(=O)CCc2nc3ccccc3[nH]2)CC1,inactive
18,c1ccc2cc(CSCc3nc4ccccc4[nH]3)ccc2c1,inactive
19,C#CCOCCOCCOCCNc1nc(N2CCN(C(=O)CCCCCCCCCCNC(=O)[C@@H](CCSC)n3cc(CCO)nn3)CC2)nc(N2CCN(C(=O)CCCCCCCCCCNC(=O)[C@H]([C@@H](C)CC)n3cc(CCCCCN)nn3)CC2)n1,inactive
20,C#CCOCCOCCOCCNc1nc(N2CCN(C(=O)CCCCCCCCCCNC(=O)[C@H]([C@@H](C)CC)n3cc(CCCCN=C(N)N)nn3)CC2)nc(N2CCN(C(=O)CCCCCCCCCCNC(=O)[C@@H]([C@H](C)O)n3cc(C)nn3)CC2)n1,inactive
21,c1cc2c(cc1Oc1nc(N3CCOCC3)nc(N3CCOCC3)n1)OCO2,inactive
22,COc1cc(CNC(=O)CCC(=O)N2C[C@H]3C[C@H](C2)c2cccc(=O)n2C3)cc(OC)c1OC,inactive
23,CC1(C)Cc2c(sc(NC(=O)COc3ccc(Cl)cc3)c2C(N)=O)C(C)(C)N1,inactive
24,CCC(=O)N(Cc1cc2cc(OC)ccc2[nH]c1=O)c1ccc(C)cc1C,inactive

# Source: PubChem BioAssay AID2384 (Southern Research Specialized Biocontainment Screening …, 2010)
